# From PubChem BioAssay (NCATS)
# Results filed as inconclusive are left out. A call without a number means that no potency is given here. Calls of active or inactive are those of the source. Calls come from the whole dose curve; as a rule, active = well fitted curve in the direction sought with a large enough effect; inconclusive = small, poorly fitted or top-dose-only effect, or another doubt; inactive = no such curve, though single readings can be large; an effect the other way counts as inactive or inconclusive.
# Molecular target: Aldehyde dehydrogenase, mitochondrial (Homo sapiens) (UniProt P05091)
# Assay: qHTS for Inhibitors of the Aldehyde Dehydrogenase Family (ALDH2) Primary screen (AID 2061308); note: nearly all actives have a fitted effect of over 55% in size
# Conditions: ALDH2 enzyme inhibition qHTS, 1536-well; series mostly up to 56 µM
row,Compound,Potency
1,Cc1ccc(CC(=O)Nc2nc(-c3ccc4c(c3)CCN4C(=O)c3ccccc3C)c(C)s2)cc1C,inactive
2,Cc1ccc(-n2c(=O)ccc(=O)n2CC(=O)N(C)C(C)c2ccco2)cc1 (stereo not given),inactive
3,Cc1cccc(CNc2ccc(S(=O)(=O)Nc3nccs3)cc2)c1O,inactive
4,C=C1C(=O)OC2/C=C(/C)C3=CC(=O)C(C)(CC(OC(=O)/C(C)=C/COC(C)=O)C12)O3 (stereo not given),inactive
5,O=[S+]([O-])(c1ccc(N2CCOCC2)nc1)N1CCN([S+](=O)([O-])c2c(F)cccc2F)CC1,inactive
6,CNc1oc(-c2cccc3cnccc23)nc1C#N,inactive
7,CNC1CCC(N(Cc2ccc(OC)c(-c3ccc(C#N)cc3)c2)C(=O)c2sc3ccccc3c2Cl)CC1 (stereo not given),inactive
8,CC(=O)c1ccccc1-c1ncc(C)c(NCC2CCN(c3cccnc3)CC2)n1,inactive
9,O=C1CCCC2=C1C1(CCCC1)N=C(Nc1nc3cc(Cl)ccc3o1)N2,inactive
10,Cc1ccc(OCCn2c(CCNC(=O)c3cccc4ccccc34)nc3ccccc32)cc1,inactive
11,O=C1CCCC2=C1C(c1[nH]ncc1Cl)N=C(Nc1nc3ccccc3s1)N2 (stereo not given),inactive
12,CCNC(=O)C1CCC(C(=O)Nc2ccc([S+](=O)([O-])Nc3nccs3)cc2)CC1 (stereo not given),inactive
13,CC(=O)c1ccccc1-c1ncc(C)c(NCc2ccc(-c3cccnc3)cc2)n1,inactive
14,CC(C)C(OC(=O)CNC(=O)c1ccccc1)C(=O)Nc1cc(C(F)(F)F)ccc1Cl (stereo not given),inactive
15,CC(C)(C)C1CCC(C(=O)Nc2ccc(S(=O)(=O)Nc3nccs3)cc2)CC1 (stereo not given),inactive
16,COc1ccc(NC(=O)C(OC(=O)CNC(=O)c2ccccc2)c2ccccc2)c(C)c1 (stereo not given),inactive
17,Nc1ccc2c(c1)C(=O)NS2(=O)=O,inactive
18,O=C(O)CCCCCNC(=O)CSc1nnc(-c2ccc([S+](=O)([O-])N3CCCC3)cc2)n1-c1ccccc1,inactive
19,CCCCCC1CCC(C(=O)Nc2ccc(S(=O)(=O)Nc3nccs3)cc2)CC1 (stereo not given),inactive
20,Cc1cc2c(s1)c1cnn(Cc3cc(F)c(Cl)cc3Cl)c(=O)c1n2C,inactive

row,Compound,Potency
1,CC(C)CCn1c(CN2CCN(C(=O)C(C)C)CC2)nc2c1c(=O)n(C)c(=O)n2C,inactive
2,COc1ccc(C2Nc3ccccc3C(=O)N2Cc2ccco2)cc1CSc1c(C)cccc1C (stereo not given),inactive
3,O=C(OCC#CCSc1nnc(-c2ccc3ccccc3c2)o1)c1cccc(F)c1,inactive
4,O=[S+]([O-])(Nc1ccc(-c2nc3ccccc3[nH]2)cc1)c1ccc2c(c1)CCO2,inactive
5,O=C(COc1ccccc1Br)NCCc1nc2ccccc2[nH]1,inactive
6,O=S(=O)(Cc1ccc(Cl)c(Cl)c1)Nc1nnc(-c2ccncc2)s1,inactive
7,CC(=O)Nc1ccc(C(=O)Nc2ccc(-c3nc4ccccc4[nH]3)cc2)cc1,inactive
8,CCC(=O)NC(c1cccs1)c1cc(Cl)c2cccnc2c1O (stereo not given),inactive
9,NC(=O)C1CCN(c2nc(-c3cccs3)cs2)CC1,inactive
10,Cc1cnc(-c2ccccc2C(C)C)nc1NCc1ccc(-c2cccnc2)cc1,inactive
11,Cc1nc(NCc2ccccc2)c2nc(-c3ccccc3)n(CC(C)(C)CN(C)C)c2n1,inactive
12,CCN(CC)CCCn1c(-c2ccccc2)nc2c(N3CCOCC3)nc(C)nc21,inactive
13,Cc1ccc(-c2ccc(=O)n(CC(=O)NCCc3ccc(O)cc3)n2)cc1,inactive
14,COC(=O)C(CC1(O)c2ccccc2N2C(=O)C(C)(C)N(O)C21)n1cnc2ccccc2c1=O (stereo not given),inactive
15,O=C(c1ccc2c(c1)ncn2-c1ccc(Cl)cc1)N1CCCCC1,inactive
16,COc1ccc([S+](=O)([O-])Nc2ccc(-c3nc4ccccc4[nH]3)cc2)cc1OC,inactive
17,Cc1cc2c(s1)c1cnn(Cc3ccc(F)c(Cl)c3)c(=O)c1n2C,inactive
18,COc1ccc(-c2nnc3n2N=C(c2cc(OC)ccc2OC)CS3)cc1,inactive
19,Cc1cc2c(s1)c1cnn(Cc3ccc(Br)cc3F)c(=O)c1n2C,inactive
20,CN1CCC(N(Cc2cccs2)c2ccccc2)CC1,inactive

# Molecular target: Retinaldehyde dehydrogenase 3 (Homo sapiens) (UniProt P47895)
# Assay: qHTS for Inhibitors of the Aldehyde Dehydrogenase Family (ALDH1A3) Primary screen (AID 2061315)
# Conditions: ALDH inhibition qHTS; series mostly up to 56 µM
row,Compound,Potency
1,Cc1ccc(CC(=O)Nc2nc(-c3ccc4c(c3)CCN4C(=O)c3ccccc3C)c(C)s2)cc1C,inactive
2,Cc1ccc(-n2c(=O)ccc(=O)n2CC(=O)N(C)C(C)c2ccco2)cc1 (stereo not given),inactive
3,Cc1cccc(CNc2ccc(S(=O)(=O)Nc3nccs3)cc2)c1O,inactive
4,C=C1C(=O)OC2/C=C(/C)C3=CC(=O)C(C)(CC(OC(=O)/C(C)=C/COC(C)=O)C12)O3 (stereo not given),inactive
5,O=[S+]([O-])(c1ccc(N2CCOCC2)nc1)N1CCN([S+](=O)([O-])c2c(F)cccc2F)CC1,inactive
6,CNc1oc(-c2cccc3cnccc23)nc1C#N,inactive
7,CNC1CCC(N(Cc2ccc(OC)c(-c3ccc(C#N)cc3)c2)C(=O)c2sc3ccccc3c2Cl)CC1 (stereo not given),inactive
8,CC(=O)c1ccccc1-c1ncc(C)c(NCC2CCN(c3cccnc3)CC2)n1,inactive
9,O=C1CCCC2=C1C1(CCCC1)N=C(Nc1nc3cc(Cl)ccc3o1)N2,inactive
10,Cc1ccc(OCCn2c(CCNC(=O)c3cccc4ccccc34)nc3ccccc32)cc1,inactive
11,O=C1CCCC2=C1C(c1[nH]ncc1Cl)N=C(Nc1nc3ccccc3s1)N2 (stereo not given),inactive
12,CCNC(=O)C1CCC(C(=O)Nc2ccc([S+](=O)([O-])Nc3nccs3)cc2)CC1 (stereo not given),inactive
13,CC(=O)c1ccccc1-c1ncc(C)c(NCc2ccc(-c3cccnc3)cc2)n1,inactive
14,CC(C)C(OC(=O)CNC(=O)c1ccccc1)C(=O)Nc1cc(C(F)(F)F)ccc1Cl (stereo not given),inactive
15,CC(C)(C)C1CCC(C(=O)Nc2ccc(S(=O)(=O)Nc3nccs3)cc2)CC1 (stereo not given),inactive
16,COc1ccc(NC(=O)C(OC(=O)CNC(=O)c2ccccc2)c2ccccc2)c(C)c1 (stereo not given),inactive
17,Nc1ccc2c(c1)C(=O)NS2(=O)=O,inactive
18,O=C(O)CCCCCNC(=O)CSc1nnc(-c2ccc([S+](=O)([O-])N3CCCC3)cc2)n1-c1ccccc1,inactive
19,CCCCCC1CCC(C(=O)Nc2ccc(S(=O)(=O)Nc3nccs3)cc2)CC1 (stereo not given),inactive
20,Cc1cc2c(s1)c1cnn(Cc3cc(F)c(Cl)cc3Cl)c(=O)c1n2C,inactive

row,Compound,Potency
1,CC(C)CCn1c(CN2CCN(C(=O)C(C)C)CC2)nc2c1c(=O)n(C)c(=O)n2C,inactive
2,COc1ccc(C2Nc3ccccc3C(=O)N2Cc2ccco2)cc1CSc1c(C)cccc1C (stereo not given),inactive
3,O=C(OCC#CCSc1nnc(-c2ccc3ccccc3c2)o1)c1cccc(F)c1,inactive
4,O=[S+]([O-])(Nc1ccc(-c2nc3ccccc3[nH]2)cc1)c1ccc2c(c1)CCO2,inactive
5,O=C(COc1ccccc1Br)NCCc1nc2ccccc2[nH]1,inactive
6,O=S(=O)(Cc1ccc(Cl)c(Cl)c1)Nc1nnc(-c2ccncc2)s1,inactive
7,CC(=O)Nc1ccc(C(=O)Nc2ccc(-c3nc4ccccc4[nH]3)cc2)cc1,inactive
8,CCC(=O)NC(c1cccs1)c1cc(Cl)c2cccnc2c1O (stereo not given),inactive
9,NC(=O)C1CCN(c2nc(-c3cccs3)cs2)CC1,inactive
10,Cc1cnc(-c2ccccc2C(C)C)nc1NCc1ccc(-c2cccnc2)cc1,inactive
11,Cc1nc(NCc2ccccc2)c2nc(-c3ccccc3)n(CC(C)(C)CN(C)C)c2n1,inactive
12,CCN(CC)CCCn1c(-c2ccccc2)nc2c(N3CCOCC3)nc(C)nc21,inactive
13,Cc1ccc(-c2ccc(=O)n(CC(=O)NCCc3ccc(O)cc3)n2)cc1,inactive
14,COC(=O)C(CC1(O)c2ccccc2N2C(=O)C(C)(C)N(O)C21)n1cnc2ccccc2c1=O (stereo not given),inactive
15,O=C(c1ccc2c(c1)ncn2-c1ccc(Cl)cc1)N1CCCCC1,inactive
16,COc1ccc([S+](=O)([O-])Nc2ccc(-c3nc4ccccc4[nH]3)cc2)cc1OC,inactive
17,Cc1cc2c(s1)c1cnn(Cc3ccc(F)c(Cl)c3)c(=O)c1n2C,inactive
18,COc1ccc(-c2nnc3n2N=C(c2cc(OC)ccc2OC)CS3)cc1,inactive
19,Cc1cc2c(s1)c1cnn(Cc3ccc(Br)cc3F)c(=O)c1n2C,inactive
20,CN1CCC(N(Cc2cccs2)c2ccccc2)CC1,inactive
